Measurements as given in PubChem BioAssay (EPA / NIEHS).
Records with an inconclusive call do not appear. Calls of active or inactive are those of the source. How the source made its calls, unless noted: active means hit-call score of the fitted dose curve at least 0.9, where 1 is the maximum; inactive means score below 0.9.

Assays:
[1] = ATG_NFI_CIS: Attagene CIS-FACTORIAL HepG2 Assay for human Nuclear Factor I (NFI) (AID 2282989); conditions: HepG2 cis-regulatory reporter, NFI response element transcription; actives raise or lower the signal
How it was run: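 Read-out: reporter mRNA via RT-PCR plus capillary electrophoresis with fluorescence detection. Transiently transfected HepG2 (endogenous TF activity on cis promoters), 24 h compound exposure; gain or loss of signal fitted against DMSO.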

[2] = molecular target: Myc proto-oncogene protein (Homo sapiens) (UniProt P01106); test: ATG_Myc_CIS: Attagene CIS-FACTORIAL HepG2 Assay for human Myelocytomatosis (Myc) Proto-Oncogene Transcription Factor (AID 2282990); conditions: HepG2, Attagene cis-reporter transcription factor activity; actives raise or lower the signal
How it was run: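 Transiently transfected HepG2 cells bearing cis-promoter reporter units for endogenous transcription factors; 24 h exposure. Reporter mRNA measured by RT-PCR, 6-FAM primer extension, HpaI cut and capillary electrophoresis; bidirectional fit relative to DMSO.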

[3] = ATG_NRF2_ARE_CIS: Attagene CIS-FACTORIAL HepG2 Assay for human Nuclear Factor Erythroid 2 Related Factor 2 (NFR2) response to Antioxidant Response Elements (ARE) (AID 2282992); conditions: HepG2 Attagene ARE/NRF2 reporter, transcription factor activity; actives raise or lower the signal
How it was run: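 Endogenous transcription factor activity read out as reporter transcript levels (RT-PCR plus capillary electrophoresis, fluorescence) in transiently transfected HepG2 cells. Measured at 24 h after dosing; gain or loss of signal fitted versus DMSO.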

[4] = ATG_Oct_MLP_CIS: Attagene CIS-FACTORIAL HepG2 Assay for human Octamer-Binding Transcription Factor (Oct) (AID 2282993); conditions: HepG2 Attagene cis-factorial Oct reporter, mRNA; actives raise or lower the signal
How it was run: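 Read-out: reporter mRNA via RT-PCR plus capillary electrophoresis of 6-FAM-labelled fragments. Transiently transfected HepG2, 24 h exposure, endogenous TF activity on cis elements. Gain or loss of signal fitted relative to DMSO.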

[5] = molecular target: Cellular tumor antigen p53 (Homo sapiens) (UniProt P04637); test: ATG_p53_CIS: Attagene CIS-FACTORIAL HepG2 Assay for human p53 Transcription Factor (AID 2282994); conditions: HepG2 p53 cis-element reporter, Attagene mRNA; actives raise or lower the signal
How it was run: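 Endogenous p53 activity read in transiently transfected HepG2 from a cis-element-driven reporter transcript after 24 h exposure. RNA reverse-transcribed, PCR-amplified, fluorescently labelled and sized by capillary electrophoresis; gain or loss fitted against DMSO baseline.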

[6] = BSK_3C_TissueFactor: BioMAP Diversity Plus: 3C Assay for Tissue Factor Biomarker Activity (AID 2282997); conditions: BioMAP 3C HUVEC, tissue factor biomarker readout; actives raise or lower the signal
How it was run: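 Tissue factor on primary human umbilical vein endothelium was read by ELISA 24 h after dosing, gain or loss relative to DMSO. Cytotoxicity ran alongside via SRB (0.1%, TCA-fixed, 560 nm).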

[7] = BSK_3C_uPAR: BioMAP Diversity Plus: 3C Assay for Urokinase-type plasminogen activator receptor (uPAR) Biomarker Activity (AID 2282998); conditions: BioMAP 3C HUVEC, uPAR biomarker ELISA; actives raise or lower the signal
How it was run: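 HUVEC primary cells; 24 h post-dose; uPAR by ELISA; gain or loss of signal fitted bidirectionally vs DMSO baseline.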

[8] = BSK_3C_VCAM1: BioMAP Diversity Plus: 3C Assay for Vascular cell adhesion molecule 1 (VCAM1) Biomarker Activity (AID 2282999); conditions: BioMAP 3C HUVEC, VCAM1 ELISA, cytokine-stimulated; actives raise or lower the signal
How it was run: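 HUVEC primary cells, 24 h compound exposure; VCAM-1 by ELISA; gain/loss of signal fitted bidirectionally vs DMSO baseline.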

[9] = BSK_4H_Eotaxin3: BioMAP Diversity Plus: 4H Assay for Eotaxin 3 Biomarker Activity (AID 2283000); conditions: primary human endothelial cells (HUVEC); actives raise or lower the signal;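 on outcome: CCL26 protein level quantified by ELISA in parallel with SRB cytotoxicity check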
How it was run: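 Human umbilical vein endothelial cells (BSK_4H system) dosed with test chemical; Eotaxin-3 (CCL26) measured by ELISA 24 h after dosing. Bidirectional curve fitting relative to DMSO negative control as baseline.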

[10] = molecular target: human Peroxisome Proliferator-activated Receptor delta (PPARd), PPARD (gene 5467) (UniProt Q03181); test: ATG_PPARd_TRANS: Attagene TRANS-FACTORIAL HepG2 Assay for human Peroxisome Proliferator-activated Receptor delta (PPARd) (AID 2283002; active means hit-call score of the fitted dose curve at least 0.9, where 1 is the maximum)
How it was run: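 HepG2 cells transiently transfected with GAL4-UAS multiplexed reporter units driven by exogenous chimeric NR-GAL4 proteins; 24 h compound exposure. Reporter mRNA measured by RT-PCR, 6-FAM primer extension, HpaI digestion and capillary electrophoresis; gain of signal fitted relative to DMSO.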

[11] = read-out: Intercellular Adhesion Molecule 1 (ICAM1), ICAM1 (gene 3383); test: BSK_3C_ICAM1: BioMAP Diversity Plus: 3C Assay for Intercellular Adhesion Molecule 1 (ICAM1) Biomarker Activity (AID 2283003); conditions: primary human endothelial cells (HUVEC); actives raise or lower the signal
How it was run: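 ELISA readout of ICAM1 in human umbilical vein endothelial cells in the 3C system, taken 24 h post-dose. Gain or loss of signal versus DMSO was fitted in both directions, with SRB total-protein staining run in parallel.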

[12] = BSK_3C_Proliferation: Cell Proliferation Assessment in the BioMAP Diversity Plus: 3C Assay (AID 2283006); conditions: primary human endothelial cells (HUVEC);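 on AC50: potency may reflect either rise or fall in cell number versus DMSO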
How it was run: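 Proliferation as total protein: sulforhodamine B (0.1%) stain of TCA-fixed subconfluent human umbilical vein endothelial cells, absorbance 560 nm, 48 h after dosing. Activity fitted in both directions against DMSO baseline.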

[13] = molecular target: Nuclear receptor subfamily 1 group I member 2 (Homo sapiens) (UniProt O75469); test: ATG_PXR_TRANS: Attagene TRANS-FACTORIAL HepG2 Assay for human Pregnane X Receptor (PXR) (AID 2283008; active means hit-call score of the fitted dose curve at least 0.9, where 1 is the maximum)
How it was run: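 Transactivation by exogenous PXR–GAL4 fusion measured as reporter transcript induction after 24 h compound treatment of transfected human HepG2 cells. Read-out via RT-PCR and capillary electrophoresis of labelled fragments, fitted upward relative to DMSO.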

[14] = molecular target: human Peroxisome Proliferator-activated Receptor alpha (PPARa), PPARA (gene 5465) (UniProt Q07869); test: ATG_PPARa_TRANS: Attagene TRANS-FACTORIAL HepG2 Assay for human Peroxisome Proliferator-activated Receptor alpha (PPARa) (AID 2283001; active means hit-call score of the fitted dose curve at least 0.9, where 1 is the maximum)
How it was run: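 HepG2, transient MRTU transfection, 24 h treatment. RT-PCR → FAM labelling → capillary electrophoresis. Fit vs DMSO, positive direction.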

[15] = molecular target: Peroxisome proliferator-activated receptor gamma (Homo sapiens) (UniProt P37231); test: ATG_PPARg_TRANS: Attagene TRANS-FACTORIAL HepG2 Assay for human Peroxisome Proliferator-activated Receptor-gamma (PPARg) (AID 2283007; active means hit-call score of the fitted dose curve at least 0.9, where 1 is the maximum)
How it was run: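 Transient transfection of HepG2 with GAL4-UAS-driven reporter units; chemical dosing 24 h; total RNA → oligo(dT) RT → PCR with reporter primers → 6-FAM primer extension → HpaI digest 2 h 37 C → capillary electrophoresis. Positive direction vs DMSO.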

[16] = molecular target: human RAR-related Orphan Receptor gamma (RORg), RORC (gene 6097) (UniProt P51449); test: ATG_RORg_TRANS: Attagene TRANS-FACTORIAL HepG2 Assay for human RAR-related Orphan Receptor gamma (RORg) (AID 2283011; active means hit-call score of the fitted dose curve at least 0.9, where 1 is the maximum)
How it was run: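 Reporter transcripts from a transfected RORg-GAL4 chimera in HepG2 cells were quantified 24 h after dosing by RT-PCR, 6-FAM labelling, HpaI digestion and capillary electrophoresis; increases over DMSO baseline were fitted.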

[17] = molecular target: human Retinoic Acid Receptor gamma (RARg), RARG (gene 5916) (UniProt P13631); test: ATG_RARg_TRANS: Attagene TRANS-FACTORIAL HepG2 Assay for human Retinoic Acid Receptor gamma (RARg) (AID 2283009; active means hit-call score of the fitted dose curve at least 0.9, where 1 is the maximum)
How it was run: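 Transactivation of exogenous RARg-Gal4 fusion measured as reporter transcript induction after 24 h in transfected HepG2 cells. RNA reverse-transcribed, amplified, fluorescently labeled and resolved by capillary electrophoresis; increase relative to DMSO.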

[18] = molecular target: human Retinoic Acid Receptor beta (RARb), RARB (gene 5915) (UniProt P10826); test: ATG_RARb_TRANS: Attagene TRANS-FACTORIAL HepG2 Assay for human Retinoic Acid Receptor beta (AID 2283004; active means hit-call score of the fitted dose curve at least 0.9, where 1 is the maximum)
How it was run: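 Induction of reporter mRNA from a chimeric RARb-Gal4 construct was measured by RT-PCR, FAM labelling, HpaI digestion and capillary electrophoresis. Measurements followed 24 h compound treatment of transiently transfected human HepG2 liver cells, with DMSO as baseline.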

[19] = molecular target: Retinoic acid receptor alpha (Homo sapiens) (UniProt P10276); test: ATG_RARa_TRANS: Attagene TRANS-FACTORIAL HepG2 Assay for human Retinoic Acid Receptor alpha (RARa) (AID 2283005; active means hit-call score of the fitted dose curve at least 0.9, where 1 is the maximum)
How it was run: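 HepG2 transiently transfected with multiplex GAL4-UAS reporter units including a human RARa–GAL4 chimera; 24 h compound exposure. Reporter mRNA quantified by RT-PCR, 6-FAM labeling and capillary electrophoresis; gain of signal versus DMSO.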

human Peroxisome Proliferator-activated Receptor delta (PPARd), PPARD (gene 5467), sequence (Q03181 whole entry, looked up, the tested form may be a part): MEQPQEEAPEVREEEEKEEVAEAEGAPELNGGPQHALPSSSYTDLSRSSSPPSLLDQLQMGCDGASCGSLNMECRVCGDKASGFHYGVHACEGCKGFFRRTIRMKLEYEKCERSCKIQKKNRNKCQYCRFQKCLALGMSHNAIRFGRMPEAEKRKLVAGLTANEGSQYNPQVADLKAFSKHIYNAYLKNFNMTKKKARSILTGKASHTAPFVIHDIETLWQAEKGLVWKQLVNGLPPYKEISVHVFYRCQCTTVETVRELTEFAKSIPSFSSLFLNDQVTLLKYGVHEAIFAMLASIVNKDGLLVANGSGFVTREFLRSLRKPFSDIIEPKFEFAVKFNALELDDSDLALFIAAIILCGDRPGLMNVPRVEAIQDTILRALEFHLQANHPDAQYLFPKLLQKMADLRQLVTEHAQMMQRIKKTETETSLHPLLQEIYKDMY
human Retinoic Acid Receptor gamma (RARg), RARG (gene 5916), sequence (P13631 whole entry, looked up, the tested form may be a part): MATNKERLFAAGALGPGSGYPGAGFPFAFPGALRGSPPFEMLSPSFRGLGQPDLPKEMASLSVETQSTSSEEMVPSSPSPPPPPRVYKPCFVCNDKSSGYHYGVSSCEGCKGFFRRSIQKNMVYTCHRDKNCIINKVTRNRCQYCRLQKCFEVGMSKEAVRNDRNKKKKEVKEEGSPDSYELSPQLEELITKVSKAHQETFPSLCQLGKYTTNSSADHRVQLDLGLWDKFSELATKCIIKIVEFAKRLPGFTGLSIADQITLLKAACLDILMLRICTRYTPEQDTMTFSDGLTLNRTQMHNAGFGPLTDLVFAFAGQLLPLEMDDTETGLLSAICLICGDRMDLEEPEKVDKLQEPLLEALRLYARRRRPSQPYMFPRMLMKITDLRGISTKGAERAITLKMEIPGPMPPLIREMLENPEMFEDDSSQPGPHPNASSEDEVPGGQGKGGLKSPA
Cellular tumor antigen p53 (Homo sapiens), sequence (P04637 whole entry, looked up): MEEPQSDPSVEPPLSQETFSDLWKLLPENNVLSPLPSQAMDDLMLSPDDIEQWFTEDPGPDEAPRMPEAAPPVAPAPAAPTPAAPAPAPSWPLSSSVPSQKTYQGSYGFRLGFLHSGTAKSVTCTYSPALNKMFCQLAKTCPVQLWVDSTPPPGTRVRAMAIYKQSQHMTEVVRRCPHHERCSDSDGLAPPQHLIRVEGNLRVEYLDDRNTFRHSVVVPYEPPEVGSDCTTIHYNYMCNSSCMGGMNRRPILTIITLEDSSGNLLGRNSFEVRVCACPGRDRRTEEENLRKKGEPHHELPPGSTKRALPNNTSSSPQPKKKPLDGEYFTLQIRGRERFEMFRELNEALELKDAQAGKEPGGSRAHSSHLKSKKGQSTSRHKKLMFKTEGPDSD
Myc proto-oncogene protein (Homo sapiens), sequence (P01106 whole entry, looked up): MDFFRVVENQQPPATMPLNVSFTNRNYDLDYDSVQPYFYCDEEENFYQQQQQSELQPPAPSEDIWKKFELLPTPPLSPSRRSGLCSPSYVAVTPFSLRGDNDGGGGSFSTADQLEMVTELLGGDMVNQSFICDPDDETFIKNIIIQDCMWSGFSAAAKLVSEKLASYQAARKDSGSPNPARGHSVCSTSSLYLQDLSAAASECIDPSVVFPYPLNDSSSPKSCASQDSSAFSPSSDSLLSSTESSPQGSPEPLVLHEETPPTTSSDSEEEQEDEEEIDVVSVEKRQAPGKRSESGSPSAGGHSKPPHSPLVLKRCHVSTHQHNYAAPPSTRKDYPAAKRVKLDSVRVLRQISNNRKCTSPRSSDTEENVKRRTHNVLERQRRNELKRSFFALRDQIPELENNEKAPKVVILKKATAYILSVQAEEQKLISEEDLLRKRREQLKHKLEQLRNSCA
human RAR-related Orphan Receptor gamma (RORg), RORC (gene 6097), sequence (P51449 whole entry, looked up, the tested form may be a part): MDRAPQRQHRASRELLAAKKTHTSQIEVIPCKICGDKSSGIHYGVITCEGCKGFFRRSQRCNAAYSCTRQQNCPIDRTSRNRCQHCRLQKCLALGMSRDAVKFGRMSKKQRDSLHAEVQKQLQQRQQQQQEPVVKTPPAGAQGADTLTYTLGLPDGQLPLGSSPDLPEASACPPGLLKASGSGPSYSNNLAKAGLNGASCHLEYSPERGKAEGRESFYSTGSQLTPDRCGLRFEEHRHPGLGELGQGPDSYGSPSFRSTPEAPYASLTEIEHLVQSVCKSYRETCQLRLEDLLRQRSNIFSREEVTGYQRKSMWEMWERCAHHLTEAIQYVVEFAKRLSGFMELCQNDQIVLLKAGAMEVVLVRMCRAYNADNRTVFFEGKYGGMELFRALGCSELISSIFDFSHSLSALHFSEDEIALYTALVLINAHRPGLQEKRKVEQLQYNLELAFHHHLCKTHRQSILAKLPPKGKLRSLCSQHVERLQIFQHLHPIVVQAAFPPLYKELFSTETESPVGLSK
human Peroxisome Proliferator-activated Receptor alpha (PPARa), PPARA (gene 5465), sequence (Q07869 whole entry, looked up): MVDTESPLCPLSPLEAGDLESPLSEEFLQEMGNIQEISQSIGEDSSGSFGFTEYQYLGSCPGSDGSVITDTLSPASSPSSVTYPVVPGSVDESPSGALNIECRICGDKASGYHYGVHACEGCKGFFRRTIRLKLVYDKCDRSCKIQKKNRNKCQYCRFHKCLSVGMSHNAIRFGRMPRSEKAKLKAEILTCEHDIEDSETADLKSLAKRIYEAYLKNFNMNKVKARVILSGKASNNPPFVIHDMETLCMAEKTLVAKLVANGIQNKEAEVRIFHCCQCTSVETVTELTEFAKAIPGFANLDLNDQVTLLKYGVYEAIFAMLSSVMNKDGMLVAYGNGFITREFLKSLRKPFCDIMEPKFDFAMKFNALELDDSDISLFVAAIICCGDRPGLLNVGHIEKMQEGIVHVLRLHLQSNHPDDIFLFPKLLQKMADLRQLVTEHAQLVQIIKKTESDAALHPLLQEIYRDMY
Nuclear receptor subfamily 1 group I member 2 (Homo sapiens), sequence (O75469 whole entry, looked up, the tested form may be a part): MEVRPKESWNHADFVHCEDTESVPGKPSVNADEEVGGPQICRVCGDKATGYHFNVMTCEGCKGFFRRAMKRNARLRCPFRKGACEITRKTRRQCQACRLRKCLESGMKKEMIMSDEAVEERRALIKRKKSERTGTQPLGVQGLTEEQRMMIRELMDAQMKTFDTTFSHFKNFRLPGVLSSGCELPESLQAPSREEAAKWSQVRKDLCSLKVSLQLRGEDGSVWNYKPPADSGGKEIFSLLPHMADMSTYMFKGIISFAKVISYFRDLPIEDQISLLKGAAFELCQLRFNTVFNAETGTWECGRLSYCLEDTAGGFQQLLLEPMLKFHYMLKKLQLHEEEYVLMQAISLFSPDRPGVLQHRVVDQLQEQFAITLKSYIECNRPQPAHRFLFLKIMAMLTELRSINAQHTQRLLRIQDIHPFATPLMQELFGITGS
human Retinoic Acid Receptor beta (RARb), RARB (gene 5915), sequence (P10826 whole entry, looked up, the tested form may be a part): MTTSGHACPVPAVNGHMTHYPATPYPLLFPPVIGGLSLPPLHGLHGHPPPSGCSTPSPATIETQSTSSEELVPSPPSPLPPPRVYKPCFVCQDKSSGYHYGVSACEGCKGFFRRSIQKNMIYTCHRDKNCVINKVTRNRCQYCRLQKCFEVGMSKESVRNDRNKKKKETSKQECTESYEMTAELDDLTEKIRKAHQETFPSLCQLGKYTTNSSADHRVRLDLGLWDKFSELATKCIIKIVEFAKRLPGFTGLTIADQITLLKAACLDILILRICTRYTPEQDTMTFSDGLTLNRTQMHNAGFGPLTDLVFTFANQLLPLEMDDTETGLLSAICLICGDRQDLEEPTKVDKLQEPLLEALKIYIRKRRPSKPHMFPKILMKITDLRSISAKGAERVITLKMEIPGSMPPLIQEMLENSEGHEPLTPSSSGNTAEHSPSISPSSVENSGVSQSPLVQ
Peroxisome proliferator-activated receptor gamma (Homo sapiens), sequence (P37231 whole entry, looked up, the tested form may be a part): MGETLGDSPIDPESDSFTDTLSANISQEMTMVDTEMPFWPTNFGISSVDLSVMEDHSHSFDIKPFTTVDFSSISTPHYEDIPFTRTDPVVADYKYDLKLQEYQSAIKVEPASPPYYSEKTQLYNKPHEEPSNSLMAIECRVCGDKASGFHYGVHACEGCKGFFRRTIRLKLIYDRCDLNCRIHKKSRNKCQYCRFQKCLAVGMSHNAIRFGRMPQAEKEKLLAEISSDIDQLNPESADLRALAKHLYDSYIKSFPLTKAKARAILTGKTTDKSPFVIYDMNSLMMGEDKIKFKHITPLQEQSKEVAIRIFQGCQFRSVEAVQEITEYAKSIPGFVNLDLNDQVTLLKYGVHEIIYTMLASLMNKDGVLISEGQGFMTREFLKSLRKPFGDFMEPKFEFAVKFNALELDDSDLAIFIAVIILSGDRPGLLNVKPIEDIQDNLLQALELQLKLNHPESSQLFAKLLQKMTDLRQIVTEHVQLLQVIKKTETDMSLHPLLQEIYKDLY
Retinoic acid receptor alpha (Homo sapiens), sequence (P10276 whole entry, looked up, the tested form may be a part): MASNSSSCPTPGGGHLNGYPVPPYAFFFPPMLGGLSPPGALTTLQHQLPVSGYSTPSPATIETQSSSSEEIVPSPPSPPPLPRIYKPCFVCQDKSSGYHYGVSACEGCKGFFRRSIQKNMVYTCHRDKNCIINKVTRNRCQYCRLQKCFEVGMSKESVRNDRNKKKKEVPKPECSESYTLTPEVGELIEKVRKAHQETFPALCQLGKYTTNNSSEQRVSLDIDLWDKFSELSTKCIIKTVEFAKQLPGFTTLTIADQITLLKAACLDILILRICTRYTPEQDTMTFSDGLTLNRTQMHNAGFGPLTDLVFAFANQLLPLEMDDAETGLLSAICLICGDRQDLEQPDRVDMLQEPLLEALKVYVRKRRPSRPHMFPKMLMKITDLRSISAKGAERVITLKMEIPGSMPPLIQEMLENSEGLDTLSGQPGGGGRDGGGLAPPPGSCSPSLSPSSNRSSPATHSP

For `CN(C)c1ccc(N=NS(=O)(=O)O)cc1`, the outcome [1] was “inactive”, the outcome [2] was “inactive” and the AC50 [3] was 54 µM (active). The AC50 [4] was 130 µM (active), the outcome [5] was “inactive” and the AC50 [6] was 5.79 µM (active). The outcome [7] was “inactive”, the AC50 [8] was 6.47 µM (active) and the outcome [9] was “inactive”. The outcome [10] was “inactive”, the outcome [11] was “inactive” and the outcome [12] was “inactive”. The outcome [13] was “inactive”.
For `COc1ccc2sc(C(=O)Nc3nnn[nH]3)c(OC(C)C)c2c1`, the outcome [1] was “inactive”, the outcome [2] was “inactive” and the AC50 [3] was 70.2 µM (active). For the same compound, the AC50 [4] was 155 µM (active), the AC50 [5] was 71.4 µM (active) and the AC50 [6] was 22.5 µM (active). For the same compound, the AC50 [7] was 5.51 µM (active), the AC50 [8] was 23.7 µM (active) and the AC50 [9] was 23.3 µM (active). For the same compound, the outcome [14] was “inactive”, the outcome [10] was “inactive” and the AC50 [11] was 26.4 µM (active). The AC50 [12] was 9.42 µM (active), the AC50 [15] was 22.9 µM (active) and the outcome [13] was “inactive”. For the same compound, the outcome [16] was “inactive”.
In the case of `CCC(C)(C)C(=O)O[C@H]1C[C@@H](C)C=C2C=C[C@H](C)[C@H](CC[C@@H]3C[C@@H](O)CC(=O)O3)[C@H]21`, the outcome [1] is reported as “inactive”, the outcome [2] is reported as “inactive” and the outcome [3] is reported as “inactive”. The outcome [4] was “inactive”, the outcome [5] was “inactive” and the AC50 [6] was 20 µM (active). For the same compound, the AC50 [7] was 16.9 µM (active), the AC50 [8] was 29.9 µM (active) and the AC50 [9] was 34.5 µM (active). For the same compound, the outcome [14] was “inactive”, the outcome [10] was “inactive” and the outcome [11] was “inactive”. The AC50 [12] was 4.32 µM (active), the outcome [15] was “inactive” and the outcome [17] was “inactive”. The outcome [16] was “inactive”.
With `CC1(C)C(=O)N(Br)C(=O)N1Br` the outcome [1] was “inactive”, the outcome [2] was “inactive” and the AC50 [3] was 52.4 µM (active). The outcome [4] was “inactive”, the outcome [5] was “inactive” and the outcome [6] was “inactive”. The outcome [7] was “inactive”, the outcome [8] was “inactive” and the outcome [9] was “inactive”. The outcome [10] was “inactive”, the outcome [11] was “inactive” and the outcome [12] was “inactive”.
In the case of `Cc1ccc(N)cc1O`, the outcome [1] is reported as “inactive”, the outcome [2] is reported as “inactive” and the AC50 [3] is reported as 22.3 µM (active). For the same compound, the outcome [4] was “inactive”, the outcome [5] was “inactive” and the outcome [6] was “inactive”. The outcome [7] was “inactive”, the outcome [8] was “inactive” and the AC50 [9] was 20 µM (active). The outcome [14] was “inactive”, the outcome [10] was “inactive” and the outcome [11] was “inactive”. The outcome [18] was “inactive”, the outcome [12] was “inactive” and the outcome [13] was “inactive”. The outcome [16] was “inactive”.
With `O=C1OC(=O)C2C3C=CC(C3)C12` (stereo not drawn) the outcome [1] was “inactive”, the outcome [2] was “inactive” and the outcome [3] was “inactive”. For the same compound, the outcome [4] was “inactive”, the outcome [5] was “inactive” and the outcome [6] was “inactive”. For the same compound, the outcome [7] was “inactive”, the outcome [8] was “inactive” and the outcome [9] was “inactive”. The outcome [14] was “inactive”, the outcome [10] was “inactive” and the outcome [11] was “inactive”. The outcome [12] was “inactive” and the outcome [13] was “inactive”.
For `CCCCCCCCO`, the outcome [1] was “inactive”, the outcome [2] was “inactive” and the outcome [3] was “inactive”. The outcome [4] was “inactive”, the outcome [5] was “inactive” and the outcome [6] was “inactive”. The outcome [7] was “inactive”, the outcome [8] was “inactive” and the outcome [9] was “inactive”. The outcome [14] was “inactive”, the outcome [11] was “inactive” and the outcome [18] was “inactive”. For the same compound, the outcome [12] was “inactive”, the outcome [13] was “inactive” and the outcome [17] was “inactive”.
In the case of `Cc1[nH]cnc1C[C@H]1CCc2c(C)c3ccccc3n2C1=O`, the outcome [1] is reported as “inactive”, the outcome [2] is reported as “inactive” and the outcome [3] is reported as “inactive”. The AC50 [4] was 21 µM (active), the AC50 [5] was 7.45 µM (active) and the outcome [6] was “inactive”. For the same compound, the AC50 [7] was 27.4 µM (active), the outcome [8] was “inactive” and the AC50 [9] was 29.6 µM (active). The outcome [14] was “inactive”, the outcome [10] was “inactive” and the outcome [11] was “inactive”. The outcome [19] was “inactive”, the AC50 [12] was 26.1 µM (active) and the outcome [13] was “inactive”. For the same compound, the outcome [17] was “inactive”.
